Measurements taken from PubChem BioAssay (EPA / NIEHS).
Records with an inconclusive call do not appear. The source made the active and inactive calls. The calls were made as follows, unless noted: active = hit-call score of the fitted dose curve at least 0.9, where 1 is the maximum; inactive = score below 0.9.

What was measured:
[1] = biological target: Nuclear receptor subfamily 4 group A member 2 (Homo sapiens) (UniProt P43354); experiment: ATG_NURR1_TRANS: Attagene TRANS-FACTORIAL HepG2 Assay for human Nuclear Receptor Related Protein 1 (NURR1) (AID 2282985; active = hit-call score of the fitted dose curve at least 0.9, where 1 is the maximum); conditions: HepG2 Attagene TRANS reporter, mRNA readout
In short: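 Measures transcriptional activation by an exogenous NR-Gal4 chimera in transfected HepG2 liver cells. After 24 h, reporter RNA is reverse-transcribed, amplified and resolved by capillary electrophoresis; DMSO defines baseline.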

[2] = biological target: Transcriptional activator Myb (Homo sapiens) (UniProt P10242); experiment: ATG_Myb_CIS: Attagene CIS-FACTORIAL HepG2 Assay for human Myeloblastosis (Myb) Proto-Oncogene Transcription Factor (AID 2282986); conditions: HepG2 Attagene CIS-FACTORIAL Myb reporter transcription; actives raise or lower the signal
In short: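 After 24 h of compound dosing, total RNA from transfected HepG2 cells is reverse-transcribed and the reporter sequences amplified, labeled and separated by capillary electrophoresis. Values come from bidirectional fitting against DMSO.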

[3] = biological target: Nuclear respiratory factor 1 (Homo sapiens) (UniProt Q16656); experiment: ATG_NRF1_CIS: Attagene CIS-FACTORIAL HepG2 Assay for human Nuclear Respiratory Factor 1 (NRF1) Orphan Gene (AID 2282987); conditions: HepG2 NRF1 cis-element reporter, Attagene multiplex; actives raise or lower the signal
In short: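 Measured: fluorescent reporter-specific RT-PCR products from transfected HepG2 cells, separated by capillary electrophoresis. Exposure lasted 24 h. Analysis used bidirectional curve fitting with DMSO as negative control.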

[4] = ATG_NFI_CIS: Attagene CIS-FACTORIAL HepG2 Assay for human Nuclear Factor I (NFI) (AID 2282989); conditions: HepG2 cis-regulatory reporter, NFI response element transcription; actives raise or lower the signal
In short: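 HepG2 cells transiently transfected with cis-element-driven multiplexed reporter transcription units, dosed for 24 h. Reporter mRNA quantified by RT-PCR, fluorescent labelling, HpaI digestion and capillary electrophoresis; bidirectional fit versus DMSO baseline.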

[5] = biological target: Myc proto-oncogene protein (Homo sapiens) (UniProt P01106); experiment: ATG_Myc_CIS: Attagene CIS-FACTORIAL HepG2 Assay for human Myelocytomatosis (Myc) Proto-Oncogene Transcription Factor (AID 2282990); conditions: HepG2, Attagene cis-reporter transcription factor activity; actives raise or lower the signal
In short: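 HepG2, transient MRTU transfection (cis promoters, endogenous TFs); 24 h dosing; TriZol RNA → oligo(dT) RT → PCR → 6-FAM primer extension → HpaI cut → CE. Bidirectional fit vs DMSO.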

[6] = ATG_NF_kB_CIS: Attagene CIS-FACTORIAL HepG2 Assay for human Nuclear Factor Kappa B (NF-kB) (AID 2282991); conditions: HepG2 Attagene cis-factorial NF-kB reporter mRNA; actives raise or lower the signal
In short: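 Fluorescence of labelled RT-PCR products separated by capillary electrophoresis gives reporter mRNA levels from transfected HepG2 cells exposed 24 h; values are fitted in both directions relative to DMSO.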

[7] = ATG_NRF2_ARE_CIS: Attagene CIS-FACTORIAL HepG2 Assay for human Nuclear Factor Erythroid 2 Related Factor 2 (NFR2) response to Antioxidant Response Elements (ARE) (AID 2282992); conditions: HepG2 Attagene ARE/NRF2 reporter, transcription factor activity; actives raise or lower the signal
In short: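 Using transiently transfected HepG2 cells exposed for 24 h, reporter mRNA levels were determined by RT-PCR with fluorescent primer extension and capillary electrophoresis, analysed for gain or loss of signal against DMSO.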

[8] = ATG_Oct_MLP_CIS: Attagene CIS-FACTORIAL HepG2 Assay for human Octamer-Binding Transcription Factor (Oct) (AID 2282993); conditions: HepG2 Attagene cis-factorial Oct reporter, mRNA; actives raise or lower the signal
In short: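 HepG2 cells transiently transfected with cis-promoter-driven multiplexed reporter transcription units, dosed for 24 h. Reporter mRNA quantified by RT-PCR, fluorescent labelling, HpaI digestion and capillary electrophoresis; bidirectional fits versus DMSO baseline.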

[9] = biological target: Cellular tumor antigen p53 (Homo sapiens) (UniProt P04637); experiment: ATG_p53_CIS: Attagene CIS-FACTORIAL HepG2 Assay for human p53 Transcription Factor (AID 2282994); conditions: HepG2 p53 cis-element reporter, Attagene mRNA; actives raise or lower the signal
In short: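 In HepG2 cells, reporter transcription units under cis-regulatory promoters were transiently introduced. Following 24 h treatment, RNA was processed to labelled, digested cDNA fragments read by capillary electrophoresis; fitting was bidirectional versus DMSO.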

[10] = BSK_3C_TissueFactor: BioMAP Diversity Plus: 3C Assay for Tissue Factor Biomarker Activity (AID 2282997); conditions: BioMAP 3C HUVEC, tissue factor biomarker readout; actives raise or lower the signal
In short: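 Tissue factor on primary human umbilical vein endothelium was read by ELISA 24 h after dosing, gain or loss relative to DMSO. Cytotoxicity ran alongside via SRB (0.1%, TCA-fixed, 560 nm).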

[11] = BSK_3C_uPAR: BioMAP Diversity Plus: 3C Assay for Urokinase-type plasminogen activator receptor (uPAR) Biomarker Activity (AID 2282998); conditions: BioMAP 3C HUVEC, uPAR biomarker ELISA; actives raise or lower the signal
In short: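 Human umbilical vein endothelial primary cells were exposed to test chemical for 24 h. Cell-surface uPAR was then quantified by ELISA, and responses were fitted bidirectionally against DMSO as negative control and baseline.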

[12] = BSK_3C_VCAM1: BioMAP Diversity Plus: 3C Assay for Vascular cell adhesion molecule 1 (VCAM1) Biomarker Activity (AID 2282999); conditions: BioMAP 3C HUVEC, VCAM1 ELISA, cytokine-stimulated; actives raise or lower the signal
In short: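 Activity fitted in both directions relative to DMSO, with ELISA measurement of the surface marker on primary HUVEC (3C) at 24 h post-treatment; parallel SRB staining (0.1% SRB, TCA-fixed, 560 nm) flagged overt cytotoxicity.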

[13] = BSK_4H_Eotaxin3: BioMAP Diversity Plus: 4H Assay for Eotaxin 3 Biomarker Activity (AID 2283000); conditions: primary human endothelial cells (HUVEC); actives raise or lower the signal;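 also: CCL26 protein level quantified by ELISA in parallel with SRB cytotoxicity check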
In short: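 Human umbilical vein endothelial cells (BSK_4H system) dosed with test chemical; Eotaxin-3 (CCL26) measured by ELISA 24 h after dosing. Bidirectional curve fitting relative to DMSO negative control as baseline.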

[14] = read-out: Intercellular Adhesion Molecule 1 (ICAM1), ICAM1 (gene 3383); experiment: BSK_3C_ICAM1: BioMAP Diversity Plus: 3C Assay for Intercellular Adhesion Molecule 1 (ICAM1) Biomarker Activity (AID 2283003); conditions: primary human endothelial cells (HUVEC); actives raise or lower the signal
In short: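 Using DMSO as baseline, bidirectional curve fitting was applied to ICAM-1 ELISA signals from HUVEC in the 3C system, measured 24 h after compound addition.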

[15] = biological target: human Retinoic Acid Receptor beta (RARb), RARB (gene 5915) (UniProt P10826); experiment: ATG_RARb_TRANS: Attagene TRANS-FACTORIAL HepG2 Assay for human Retinoic Acid Receptor beta (AID 2283004; active = hit-call score of the fitted dose curve at least 0.9, where 1 is the maximum)
In short: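 Induction of reporter mRNA from a chimeric RARb-Gal4 construct was measured by RT-PCR, FAM labelling, HpaI digestion and capillary electrophoresis. Measurements followed 24 h compound treatment of transiently transfected human HepG2 liver cells, with DMSO as baseline.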

[16] = biological target: Retinoic acid receptor alpha (Homo sapiens) (UniProt P10276); experiment: ATG_RARa_TRANS: Attagene TRANS-FACTORIAL HepG2 Assay for human Retinoic Acid Receptor alpha (RARa) (AID 2283005; active = hit-call score of the fitted dose curve at least 0.9, where 1 is the maximum;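 as to AC50: potency for increased reporter signal meaning RARa activation over DMSO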)
In short: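 Reporter transcripts, measured by RT-PCR with fluorescent labeling and capillary electrophoresis after 24 h dosing, reflect activity of an exogenous human RARa–GAL4 fusion in transiently transfected HepG2. Fitted for increase relative to DMSO.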

[17] = biological target: Peroxisome proliferator-activated receptor gamma (Homo sapiens) (UniProt P37231); experiment: ATG_PPARg_TRANS: Attagene TRANS-FACTORIAL HepG2 Assay for human Peroxisome Proliferator-activated Receptor-gamma (PPARg) (AID 2283007; active = hit-call score of the fitted dose curve at least 0.9, where 1 is the maximum)
In short: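 Twenty-four hours after chemical dosing of transiently transfected HepG2 cells, isolated RNA was converted to cDNA, reporter sequences amplified and 6-FAM-labelled, then HpaI-digested and analysed by capillary electrophoresis. Signal increase against DMSO was fitted.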

[18] = BSK_3C_Proliferation: Cell Proliferation Assessment in the BioMAP Diversity Plus: 3C Assay (AID 2283006); conditions: primary human endothelial cells (HUVEC);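 as to AC50: potency may reflect either rise or fall in cell number versus DMSO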
In short: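 Measured here: sulforhodamine B (0.1%) staining of TCA-fixed sub-confluent umbilical vein endothelial cultures 48 h post-dosing, absorbance 560 nm. DMSO served as negative control and baseline; both signal gain and loss were modelled.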

[19] = biological target: human Peroxisome Proliferator-activated Receptor delta (PPARd), PPARD (gene 5467) (UniProt Q03181); experiment: ATG_PPARd_TRANS: Attagene TRANS-FACTORIAL HepG2 Assay for human Peroxisome Proliferator-activated Receptor delta (PPARd) (AID 2283002; active = hit-call score of the fitted dose curve at least 0.9, where 1 is the maximum)
In short: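 Transient HepG2 transfection (multiple GAL4-UAS RTUs, chimeric receptor-Gal4); 24 h dosing; total RNA → oligo(dT) RT → PCR → 6-FAM primer extension → HpaI cut → CE. Positive direction vs DMSO.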

[20] = biological target: human Peroxisome Proliferator-activated Receptor alpha (PPARa), PPARA (gene 5465) (UniProt Q07869); experiment: ATG_PPARa_TRANS: Attagene TRANS-FACTORIAL HepG2 Assay for human Peroxisome Proliferator-activated Receptor alpha (PPARa) (AID 2283001; active = hit-call score of the fitted dose curve at least 0.9, where 1 is the maximum)
In short: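 Transfected HepG2 cells treated with test chemical for 24 h. RNA isolated, reverse-transcribed with oligo(dT), PCR-amplified, FAM-labelled and HpaI-digested. Fragments sized by capillary electrophoresis; gain-of-signal fit relative to DMSO.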

Measured: AC50

Chain of Myc proto-oncogene protein (Homo sapiens) (P01106 whole entry, looked up): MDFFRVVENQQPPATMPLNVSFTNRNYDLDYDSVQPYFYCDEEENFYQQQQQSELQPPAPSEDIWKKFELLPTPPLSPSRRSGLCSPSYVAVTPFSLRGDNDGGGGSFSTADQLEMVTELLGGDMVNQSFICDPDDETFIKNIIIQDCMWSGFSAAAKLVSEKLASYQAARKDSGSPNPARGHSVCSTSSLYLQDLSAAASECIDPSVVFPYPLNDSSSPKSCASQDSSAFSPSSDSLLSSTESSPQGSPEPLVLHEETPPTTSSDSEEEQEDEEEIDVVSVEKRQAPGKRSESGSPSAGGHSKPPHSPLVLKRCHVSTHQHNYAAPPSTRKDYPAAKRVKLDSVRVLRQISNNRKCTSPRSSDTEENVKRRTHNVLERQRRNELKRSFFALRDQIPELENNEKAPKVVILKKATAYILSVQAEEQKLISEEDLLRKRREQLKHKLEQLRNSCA
Chain of Nuclear receptor subfamily 4 group A member 2 (Homo sapiens) (P43354 whole entry, looked up, the tested form may be a part): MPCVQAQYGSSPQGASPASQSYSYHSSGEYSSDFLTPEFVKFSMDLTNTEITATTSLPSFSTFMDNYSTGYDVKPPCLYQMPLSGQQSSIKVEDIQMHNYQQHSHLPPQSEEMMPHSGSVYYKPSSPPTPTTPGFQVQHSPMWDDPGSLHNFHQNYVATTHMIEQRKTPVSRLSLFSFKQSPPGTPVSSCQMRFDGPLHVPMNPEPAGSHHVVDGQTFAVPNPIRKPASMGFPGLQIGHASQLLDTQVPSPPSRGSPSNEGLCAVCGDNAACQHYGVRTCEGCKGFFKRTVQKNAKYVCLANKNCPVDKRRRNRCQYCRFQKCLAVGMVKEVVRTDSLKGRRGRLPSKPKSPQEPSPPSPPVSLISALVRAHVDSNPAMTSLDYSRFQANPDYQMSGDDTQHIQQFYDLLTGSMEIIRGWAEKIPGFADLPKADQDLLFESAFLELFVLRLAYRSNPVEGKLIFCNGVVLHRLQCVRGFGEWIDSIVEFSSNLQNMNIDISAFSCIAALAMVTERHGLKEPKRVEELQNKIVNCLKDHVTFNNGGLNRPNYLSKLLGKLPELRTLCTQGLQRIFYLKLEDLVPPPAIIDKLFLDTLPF
Chain of Transcriptional activator Myb (Homo sapiens) (P10242 whole entry, looked up): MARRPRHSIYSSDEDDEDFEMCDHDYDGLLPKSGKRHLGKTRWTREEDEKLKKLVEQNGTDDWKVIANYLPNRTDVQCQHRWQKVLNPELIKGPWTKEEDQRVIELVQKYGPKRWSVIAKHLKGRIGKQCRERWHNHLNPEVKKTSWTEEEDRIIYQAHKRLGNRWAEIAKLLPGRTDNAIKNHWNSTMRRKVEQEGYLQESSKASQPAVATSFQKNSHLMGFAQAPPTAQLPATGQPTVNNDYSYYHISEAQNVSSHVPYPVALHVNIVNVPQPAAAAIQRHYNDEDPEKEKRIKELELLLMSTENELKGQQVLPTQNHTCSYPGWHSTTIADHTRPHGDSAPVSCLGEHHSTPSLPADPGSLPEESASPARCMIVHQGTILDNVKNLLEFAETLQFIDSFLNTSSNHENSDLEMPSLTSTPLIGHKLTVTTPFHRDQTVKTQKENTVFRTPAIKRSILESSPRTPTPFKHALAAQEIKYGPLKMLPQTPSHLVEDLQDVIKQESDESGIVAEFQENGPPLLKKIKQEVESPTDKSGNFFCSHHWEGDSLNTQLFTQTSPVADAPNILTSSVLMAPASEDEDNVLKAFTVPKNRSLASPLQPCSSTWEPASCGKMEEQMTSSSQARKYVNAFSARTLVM
Chain of human Peroxisome Proliferator-activated Receptor delta (PPARd), PPARD (gene 5467) (Q03181 whole entry, looked up, the tested form may be a part): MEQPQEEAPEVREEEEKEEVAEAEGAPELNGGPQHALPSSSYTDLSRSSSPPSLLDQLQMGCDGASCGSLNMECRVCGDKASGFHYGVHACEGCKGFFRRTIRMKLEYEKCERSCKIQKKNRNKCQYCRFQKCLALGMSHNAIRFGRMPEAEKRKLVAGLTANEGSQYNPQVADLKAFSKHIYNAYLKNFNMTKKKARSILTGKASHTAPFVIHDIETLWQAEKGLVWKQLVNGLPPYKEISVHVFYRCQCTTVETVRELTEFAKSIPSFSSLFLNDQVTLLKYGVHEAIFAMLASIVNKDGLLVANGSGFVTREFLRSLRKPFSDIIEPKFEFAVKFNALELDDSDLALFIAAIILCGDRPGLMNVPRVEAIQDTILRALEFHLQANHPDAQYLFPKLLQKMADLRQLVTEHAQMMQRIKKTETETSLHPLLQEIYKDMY
Chain of Retinoic acid receptor alpha (Homo sapiens) (P10276 whole entry, looked up, the tested form may be a part): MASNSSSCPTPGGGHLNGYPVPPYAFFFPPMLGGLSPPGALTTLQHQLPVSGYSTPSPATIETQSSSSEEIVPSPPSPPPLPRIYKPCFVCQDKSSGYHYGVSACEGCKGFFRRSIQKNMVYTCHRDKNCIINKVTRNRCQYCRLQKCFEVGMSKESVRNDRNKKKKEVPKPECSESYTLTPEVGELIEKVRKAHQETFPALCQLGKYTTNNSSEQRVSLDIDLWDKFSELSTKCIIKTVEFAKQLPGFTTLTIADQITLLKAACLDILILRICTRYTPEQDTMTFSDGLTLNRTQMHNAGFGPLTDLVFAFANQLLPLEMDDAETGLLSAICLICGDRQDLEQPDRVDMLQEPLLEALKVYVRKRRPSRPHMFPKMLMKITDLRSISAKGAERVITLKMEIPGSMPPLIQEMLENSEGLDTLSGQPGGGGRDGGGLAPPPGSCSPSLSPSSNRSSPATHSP
Chain of human Retinoic Acid Receptor beta (RARb), RARB (gene 5915) (P10826 whole entry, looked up, the tested form may be a part): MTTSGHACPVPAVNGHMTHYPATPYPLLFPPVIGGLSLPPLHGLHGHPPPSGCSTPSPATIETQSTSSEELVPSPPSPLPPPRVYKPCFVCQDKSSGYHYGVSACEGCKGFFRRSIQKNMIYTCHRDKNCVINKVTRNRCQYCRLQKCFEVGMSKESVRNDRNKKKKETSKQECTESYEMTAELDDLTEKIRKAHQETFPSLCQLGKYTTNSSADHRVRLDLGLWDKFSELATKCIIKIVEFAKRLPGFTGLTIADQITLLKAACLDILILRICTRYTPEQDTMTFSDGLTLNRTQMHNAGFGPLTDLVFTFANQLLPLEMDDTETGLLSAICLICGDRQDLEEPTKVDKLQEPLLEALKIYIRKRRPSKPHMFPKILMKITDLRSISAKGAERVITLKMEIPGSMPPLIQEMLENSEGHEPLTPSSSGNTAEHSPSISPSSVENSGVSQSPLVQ
Chain of Peroxisome proliferator-activated receptor gamma (Homo sapiens) (P37231 whole entry, looked up): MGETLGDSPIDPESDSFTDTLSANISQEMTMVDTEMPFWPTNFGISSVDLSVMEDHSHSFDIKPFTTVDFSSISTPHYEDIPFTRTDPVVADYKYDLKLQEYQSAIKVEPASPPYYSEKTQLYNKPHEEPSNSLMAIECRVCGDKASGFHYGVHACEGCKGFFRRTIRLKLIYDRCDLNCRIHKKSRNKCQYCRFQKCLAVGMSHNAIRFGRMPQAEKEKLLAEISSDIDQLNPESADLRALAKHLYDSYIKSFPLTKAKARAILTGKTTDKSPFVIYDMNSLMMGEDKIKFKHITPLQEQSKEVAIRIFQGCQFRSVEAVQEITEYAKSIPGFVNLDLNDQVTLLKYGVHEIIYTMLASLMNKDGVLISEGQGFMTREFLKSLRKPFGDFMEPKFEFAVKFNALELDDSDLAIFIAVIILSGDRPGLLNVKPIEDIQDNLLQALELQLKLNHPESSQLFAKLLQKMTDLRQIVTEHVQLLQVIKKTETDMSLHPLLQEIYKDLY
Chain of Cellular tumor antigen p53 (Homo sapiens) (P04637 whole entry, looked up, the tested form may be a part): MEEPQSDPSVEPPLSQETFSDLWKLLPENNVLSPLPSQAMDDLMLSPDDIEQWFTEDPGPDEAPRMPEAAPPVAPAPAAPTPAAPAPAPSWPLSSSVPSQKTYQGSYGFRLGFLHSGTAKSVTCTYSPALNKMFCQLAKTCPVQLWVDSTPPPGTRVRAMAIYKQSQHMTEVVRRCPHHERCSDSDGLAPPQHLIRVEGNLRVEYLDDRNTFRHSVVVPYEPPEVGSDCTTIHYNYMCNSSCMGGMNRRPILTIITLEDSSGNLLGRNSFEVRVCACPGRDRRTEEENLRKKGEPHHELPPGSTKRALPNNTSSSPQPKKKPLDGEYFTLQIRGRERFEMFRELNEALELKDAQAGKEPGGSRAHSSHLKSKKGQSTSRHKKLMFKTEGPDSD
Chain of human Peroxisome Proliferator-activated Receptor alpha (PPARa), PPARA (gene 5465) (Q07869 whole entry, looked up, the tested form may be a part): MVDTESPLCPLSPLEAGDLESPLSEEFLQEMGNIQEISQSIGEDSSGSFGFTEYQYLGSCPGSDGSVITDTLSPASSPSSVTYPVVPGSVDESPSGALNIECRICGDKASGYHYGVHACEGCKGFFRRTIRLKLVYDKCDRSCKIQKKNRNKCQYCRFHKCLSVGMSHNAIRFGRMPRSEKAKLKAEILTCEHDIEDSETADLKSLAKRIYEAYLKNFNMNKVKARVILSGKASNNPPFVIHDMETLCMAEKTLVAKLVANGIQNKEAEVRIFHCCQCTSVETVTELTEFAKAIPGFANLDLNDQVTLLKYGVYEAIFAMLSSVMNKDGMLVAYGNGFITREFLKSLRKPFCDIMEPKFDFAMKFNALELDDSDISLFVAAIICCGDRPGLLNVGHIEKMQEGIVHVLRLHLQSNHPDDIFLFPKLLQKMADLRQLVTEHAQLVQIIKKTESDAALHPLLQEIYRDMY
Chain of Nuclear respiratory factor 1 (Homo sapiens) (Q16656 whole entry, looked up): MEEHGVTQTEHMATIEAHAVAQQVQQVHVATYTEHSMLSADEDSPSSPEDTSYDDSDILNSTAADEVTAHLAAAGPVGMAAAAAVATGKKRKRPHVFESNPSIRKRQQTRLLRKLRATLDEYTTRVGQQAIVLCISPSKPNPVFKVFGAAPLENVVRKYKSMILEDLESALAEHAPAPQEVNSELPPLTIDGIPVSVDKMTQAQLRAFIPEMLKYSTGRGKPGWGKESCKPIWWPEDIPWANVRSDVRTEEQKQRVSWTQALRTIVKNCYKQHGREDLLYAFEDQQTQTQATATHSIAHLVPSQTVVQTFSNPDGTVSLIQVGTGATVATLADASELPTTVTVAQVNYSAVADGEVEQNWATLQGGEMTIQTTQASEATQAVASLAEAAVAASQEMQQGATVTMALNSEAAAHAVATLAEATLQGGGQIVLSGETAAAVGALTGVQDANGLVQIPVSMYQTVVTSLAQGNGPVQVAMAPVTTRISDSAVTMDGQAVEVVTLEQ

CC1(C)C(C=C(Cl)Cl)C1C(=O)OC(C#N)c1cccc(Oc2ccccc2)c1 (configuration not stated)
active: [7] 0.723 µM | [11] 13.9 µM | [17] 17.9 µM
not listed: [18] | [19] | [20]
inactive: all other assays above

CC(C)NC(=O)N1CC(=O)N(c2cc(Cl)cc(Cl)c2)C1=O
active: [7] 7.39 µM | [11] 32.8 µM | [17] 23.4 µM
not listed: [13] | [15] | [16] | [19] | [20]
inactive: all other assays above

Cc1c(COC(=O)[C@@H]2[C@H](/C=C(\Cl)C(F)(F)F)C2(C)C)cccc1-c1ccccc1
active: [18] 12.7 µM
not listed: [20]
inactive: all other assays above

COc1cc(OC)nc(NC(=O)NS(=O)(=O)c2ncccc2OCC(F)(F)F)n1
not listed: [15] | [16] | [19]
inactive: all other assays above

O=C(Nc1ccccc1-c1ccc(Cl)cc1)c1cccnc1Cl
active: [7] 8.77 µM | [8] 7.03 µM | [17] 10.9 µM
not listed: [13] | [15] | [16] | [20]
inactive: all other assays above

COC(=O)N(C(=O)N1CO[C@@]2(C(=O)OC)Cc3cc(Cl)ccc3C2=N1)c1ccc(OC(F)(F)F)cc1
active: [7] 4.35 µM | [8] 1.71 µM | [18] 5.55 µM
not listed: [6] | [15] | [16] | [20]
inactive: all other assays above

CC1(C)C(C(=O)OC(C#N)c2cccc(Oc3ccccc3)c2)C1(C)C (configuration not stated)
active: [7] 0.913 µM | [16] 13.7 µM | [18] 7.92 µM | [17] 16.9 µM
not listed: [13] | [20]
inactive: all other assays above

CS(=O)(=O)c1ccc(C(=O)C2C(=O)CCCC2=O)c([N+](=O)[O-])c1
not listed: [13] | [15] | [16]
inactive: all other assays above

COP(=S)(OC)Oc1ccc([N+](=O)[O-])c(C)c1
active: [7] 19.1 µM | [8] 50 µM | [11] 15.6 µM | [18] 25.6 µM | [17] 32.6 µM
not listed: [6] | [13] | [15] | [16]
inactive: all other assays above

O=C(O)c1c(Cl)ccc2cc(Cl)cnc12
not listed: [1] | [9] | [15] | [16] | [19]
inactive: all other assays above

CC(C)(C)C(=O)C(Oc1ccc(Cl)cc1)n1cncn1 (configuration not stated)
active: [7] 20.3 µM | [8] 19.4 µM | [16] 50 µM
not listed: [1] | [13] | [20]
inactive: all other assays above

COCC(=O)N(c1c(C)cccc1C)C(C)C(=O)OC (configuration not stated)
active: [7] 50 µM
not listed: [1] | [6] | [15] | [19]
inactive: all other assays above

O=C1C2CC=CCC2C(=O)N1SC(Cl)(Cl)Cl (configuration not stated)
active: [12] 26.6 µM | [18] 32.4 µM
not listed: [1] | [13] | [15]
inactive: all other assays above

COCc1cnc(C2=NC(C)(C(C)C)C(=O)N2)c(C(=O)O)c1 (configuration not stated)
not listed: [6] | [9] | [13] | [19]
inactive: all other assays above

COC(=O)NS(=O)(=O)c1ccc(N)cc1
not listed: [1] | [13] | [15] | [16] | [19]
inactive: all other assays above
